Source: PubChem (National Center for Advancing Translational Sciences (NCATS))
A selection: hits, their analogues and other compounds. The true share with any hit is near 0.95%.
RE007 growth inh – less growth of the S. pombe RE007 Vpr strain | Potency, µM (series often up to 92.2 µM), without a hit: at the highest dose activity change, negative = less growth, actives largely listed as inhibitors | S. pombe RE007 Vpr strain, BacTiter-Glo ATP luminescence, 24 h | 360,000 tested, 0.21% active; active means well fitted falling curve with a large enough effect; inconclusive means small, poorly fitted or top-dose-only effect; inactive means no such curve, though single readings can be large or run the other way; further: nearly all actives have a fitted effect of over 50% in size
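Fission yeast RE007 carrying one integrated HIV-1 vpr copy, seeded at OD 0.01 in PMG+AL medium with 23 nL pinned compound. Grown 24 h at 30 degrees; viability read by BacTiter-Glo luminescence after 5 min.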
Tb PYK inh – T. brucei pyruvate kinase inhibition; AID 624173; Q57TT1; Potency, µM (top dose mostly 76.8 µM), for the others: at the top dose activity, negative = inhibition, usual class: inhibitors; 410,000 tested, 0.12% active; TbPYK enzyme, Kinase-Glo Plus ATP luminescence, 45 min; further: nearly all actives have a fitted effect of over 50% in size
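Activity of T. brucei pyruvate kinase was followed by Kinase-Glo Plus luminescence after the enzyme reacted 45 min at room temperature with 130 uM ADP (final) and substrate. Test compounds were added before ADP at multiple concentrations.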
Giardia FBPA inh-1 – Giardia lamblia aldolase inhibition | AID 2451 | purified Giardia FBPA | Potency, µM (series often up to 59.6 µM), without a hit: at the highest dose activity, negative = inhibition, most hits filed as inhibitors | A8B2U2 | 290,000 tested, 0.71% active; further: nearly all actives have a fitted effect of over 55% in size
Target sequence (A8B2U2 whole entry, looked up): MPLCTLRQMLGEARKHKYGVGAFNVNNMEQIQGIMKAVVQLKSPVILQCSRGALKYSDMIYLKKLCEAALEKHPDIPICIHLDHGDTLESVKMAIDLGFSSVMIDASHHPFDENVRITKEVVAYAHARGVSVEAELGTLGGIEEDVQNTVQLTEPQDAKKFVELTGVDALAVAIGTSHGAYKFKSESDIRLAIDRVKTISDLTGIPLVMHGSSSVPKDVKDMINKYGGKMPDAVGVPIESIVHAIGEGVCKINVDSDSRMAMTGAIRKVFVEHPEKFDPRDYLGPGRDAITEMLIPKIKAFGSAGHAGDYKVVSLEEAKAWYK
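40 nM FBPA preincubated 10 min at RT with compound (up to 57.5 uM final), then substrate plus GAPDH/TPI/NAD/arsenate coupling and diaphorase/resazurin added. Fluorescence read after 20 min at RT, 525/598 nm.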
LmPK inh – blocks Leishmania mexicana pyruvate kinase activity | purified LmPK, Kinase-Glo ATP luminescence, 1 h | Potency, µM (top dose mostly 57.5 µM), for inactives: top-dose activity change, negative = inhibition, usual class: inhibitors | 290,000 tested, 0.37% active | Q27686
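ATP generated from ADP (0.1 mM) and PEP (0.5 mM) by 0.1 nM LmPK over 1 h at room temperature (pH 7.2 imidazole buffer) was detected by coupled luciferase luminescence. Values were normalized to uninhibited and no-enzyme wells.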
Giardia growth – inhibitors of Giardia lamblia growth; shares compounds with Giardia FBPA inh-1; Potency, µM (series often up to 57.5 µM), for inactives: at the highest dose activity change, negative = inhibition, usual class: inhibitors; 1,500 tested, 5% active; AID 2785; Giardia lamblia trophozoite growth inhibition;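 further: trophozoites exposed to compound for 48 h at 37 °C; nearly all actives have a fitted effect of over 70% in size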
Mammalian tox – counter-screen for Giardia aldolase inhibitors: mammalian cell toxicity. shares compounds with Giardia FBPA inh-1. mammalian cell viability counter-screen, qHTS. Potency, µM (titrated, usually from 57.5 µM), without a hit: top-dose viability change, negative = toxicity, actives largely listed as inhibitors. 1,500 tested, 4% active. AID 2786;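 further: Chinese hamster ovary cells used as mammalian cytotoxicity surrogate; viability measured as cellular ATP by luminescence; compound exposure lasted 48 h before reading; nearly all actives have a fitted effect of over 60% in size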
Giardia FBPA inh-2 – confirmation of Giardia fructose-bisphosphate aldolase inhibitors; shares compounds with Giardia FBPA inh-1; purified Giardia aldolase enzyme activity, qHTS; Potency, µM (titrated, usually from 57.5 µM), for the others: at the top dose activity change, negative = inhibition, usual class: inhibitors; 1,500 tested, 5% active; AID 2787; further: nearly all actives have a fitted effect of over 45% in size
Rabbit FBPA inh – selectivity test for Giardia aldolase inhibitors: rabbit aldolase; Potency, µM (titrated, usually from 57.5 µM), for inactives: at the top dose activity, negative = inhibition, hits mostly inhibitors; Rabbit muscle FBPA enzyme inhibition, selectivity counter-screen; AID 2794; 1,500 tested, 4% active; shares compounds with Giardia FBPA inh-1; further: nearly all actives have a fitted effect of over 60% in size
Target sequence (P00883 whole entry, looked up): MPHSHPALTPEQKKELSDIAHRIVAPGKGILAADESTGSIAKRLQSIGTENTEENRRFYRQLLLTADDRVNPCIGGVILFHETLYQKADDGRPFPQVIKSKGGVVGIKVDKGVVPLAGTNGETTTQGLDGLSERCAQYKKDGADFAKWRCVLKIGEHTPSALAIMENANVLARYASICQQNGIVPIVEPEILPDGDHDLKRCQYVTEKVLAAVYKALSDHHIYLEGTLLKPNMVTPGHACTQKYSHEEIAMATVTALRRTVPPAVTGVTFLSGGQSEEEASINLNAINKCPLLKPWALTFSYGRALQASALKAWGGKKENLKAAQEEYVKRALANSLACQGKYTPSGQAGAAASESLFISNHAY
GAPDH counter – GAPDH inhibition flagged for Giardia aldolase hits; shares compounds with Giardia FBPA inh-1; Potency, µM (series often up to 57.5 µM), for inactives: at the top dose activity change, negative = inhibition, most hits filed as inhibitors; AID 2795; 1,500 tested, 6% active; GAPDH coupling enzyme counterscreen, biochemical, qHTS; further: nearly all actives have a fitted effect of over 55% in size
* = called active by the depositor; ? = inconclusive; nt = not tested or not shown; [ ] = remark or other dose. Unless noted, the call rests on the fitted dose curve; in most records, active means well fitted curve in the direction sought with a large enough effect; inconclusive means small, poorly fitted or top-dose-only effect, or another doubt; inactive means no such curve, though single readings can be large; an effect the other way counts as inactive or inconclusive. On the % scale 0 is the no-effect control and ±100 the full control effect; potency means the concentration at half of the fitted maximal effect.

SMILES	RE007 growth inh	Tb PYK inh	Giardia FBPA inh-1	LmPK inh	Giardia growth	Mammalian tox	Giardia FBPA inh-2	Rabbit FBPA inh	GAPDH counter
C/C=C/C1=Cc2ccccc2C(C(C(=O)OC)C(=O)OC)N1C(=O)OC (stereo unspecified)	nt	nt	-1%	nt	nt	nt	nt	nt	nt
Cc1ccccc1CN1CCN(C(=O)c2ccco2)CC1	13%	2%	25µM*	1%	-4%[10.4 µM]	15%	-5%	10%	-10%
COc1ccc(OC)c(C2CC(=O)N3CN(c4cccc(Cl)c4C)CSC3=C2C#N)c1 (stereo unspecified)	1%	3.5µM*	1.4µM*	-2%	?	-9%	-29%	?	?
CN(C)c1ncnc2c1NC1=C(S2)C(=NCCCC(=O)O)CC(C)(C)C1	-27%	-25%	?	-2%	-3%[38.3 µM]	-19%	-17%	-12%	-23%
N#Cc1ccc(CN2CCCC3(CCN(S(=O)(=O)c4ccccc4)CC3)C2)cc1	nt	1%	-4%	nt	nt	nt	nt	nt	nt
CC(C)CC(=O)N1CCN(Cc2ccc(Cl)cc2)CC1	3%	17%	28µM*	-1%	-30%	-3%	0%	4%	8%
CNC[C@@H]1CC[C@@H](N)[C@@H](O[C@H]2[C@H](O)[C@@H](O[C@H]3OC[C@](C)(O)[C@H](NC)[C@H]3O)[C@H](N)C[C@@H]2N)O1	nt	0%	nt	nt	nt	nt	nt	nt	nt
CCN(CC(=O)Nc1ccccc1OC)CC(=O)Nc1ccccc1-c1ccccc1	-7%	16%	18µM*	0%	28%	-23%	4%	-3%	16%
Cc1ccc(O)c(CN(C)Cc2cc(C)ccc2O)c1	-25%	-22%	nt	nt	nt	nt	nt	nt	nt
CC(C)Cn1nnnc1S(=O)(=O)Cc1ccccc1	nt	nt	3%	nt	nt	nt	nt	nt	nt
O=S(=O)(c1ccc(Cl)cc1)N1CCN(C2CCN(Cc3ccccc3)CC2)CC1	-5%	2%	8%	1%	nt	nt	nt	nt	nt
CCN(c1ccccc1C)S(=O)(=O)c1nnc(NC(=O)c2ccccc2C)s1	nt	0%	nt	nt	nt	nt	nt	nt	nt
O=C(CSc1c2c(nc3cc(Cl)ccc13)CCCC2)NCCN1CCOCC1	-3%	2%	1%	0%	nt	nt	nt	nt	nt
COc1cc(-c2nc(C(=O)NCC3CCCO3)cc3c2[nH]c2ccccc23)cc(OC)c1OC (stereo unspecified)	0%	-9%	8.9µM*	?	-9%	40µM*	-1%	-9%	-1%
CNC(=O)Oc1ccc2c(c1)[C@]1(C)CCN(C)[C@@H]1N2C	0%	2%	?	1%	nt	nt	nt	nt	nt
CCN(C(=O)c1cc(S(=O)(=O)N2CCOCC2)cn1C)c1cccc(C)c1	4%	-1%	13µM*	-10%	28%	-5%	10%	0%	2%
O=C(/C=C/Nc1ccc(Br)cc1F)c1ccco1	?	-14%	-5%	?	nt	nt	nt	nt	nt
O=C1C=C(c2c(O)ccc3ccccc23)c2ccccc2C1=O	-16%	-12%	nt	nt	nt	nt	nt	nt	nt
Cc1ccccc1NC(=S)NNC(=O)c1ccco1	5%	-6%	7.9µM*	-2%	?	-9%	6%	-1%	2%
CC(C)C(=O)Nc1sc2c(c1C(N)=O)CCN(Cc1ccccc1)C2	4%	2%	28µM*	2%	3%[10.4 µM]	-11%	1%	3%	-18%
O=C(O)c1ccc(N/N=C/c2c[nH]c3ccccc23)cc1	-10%	-17%	-5%	6%	nt	nt	nt	nt	nt
Cc1ccc(S(=O)(=O)N2CCCCC2)cc1NC(=O)CNCc1ccco1	9%	20%	7.9µM*	-3%	?	7%	9%	3%	1%
C[C@@H](C(=O)O)c1ccc(C2CCCCC2)c2ccccc12	nt	2%	nt	nt	nt	nt	nt	nt	nt
COc1ccccc1OCC(=O)NNC(=O)c1cnccn1	4%	-4%	16µM*	4%	?	3%	-1%	-1%	7%
COc1ccc(-c2n[nH]c(=S)n2-c2ccc3c(c2)OCCO3)cc1OC	4%	?	-7%	?	nt	nt	nt	nt	nt
SMILES	RE007 growth inh	Tb PYK inh	Giardia FBPA inh-1	LmPK inh	Giardia growth	Mammalian tox	Giardia FBPA inh-2	Rabbit FBPA inh	GAPDH counter
Cc1ccccc1NC(=O)CN1CCN(C)CC1	6%	0%	25µM*	-2%	11%	-1%	1%	9%	12%
Nc1ccc2c(c1)C(=O)c1ccccc1-2	-10%	-3%	nt	nt	nt	nt	nt	nt	nt
N#Cc1c(N)sc(=S)c2c1CCCC2	-22%	-13%	18µM*	5%	?	2%	-16%	-15%	-19%
C=CCn1c(O)c(/C=N/NC(=O)CCCC)c(=O)[nH]c1=S	4%	3%	7.1µM*	-3%	-12%[10.4 µM]	2%	4%	-10%	-2%
O=C(O)c1ccc2cccc(O)c2n1	23%	9%	2.2µM*	3%	?	21%	?	-28%	?
CCCn1c(=O)[nH]c2nc(-c3ccc(S(=O)(=O)O)cc3)[nH]c2c1=O	nt	nt	-3%	nt	nt	nt	nt	nt	nt
Nc1ccc(S(=O)(=O)c2cccc(N)c2)cc1	5%	2%	4%	-1%	nt	nt	nt	nt	nt
CC(C)(C)Nc1oc(-c2ccccc2)nc1-c1ccccc1	nt	nt	0%	nt	nt	nt	nt	nt	nt
COc1ccc(CCn2c(C)ccc2C)cc1OC	nt	nt	-20%	-2%	nt	nt	nt	nt	nt
CCC1(C)Cc2c(C#N)c(N)sc(=S)c2CO1 (stereo unspecified)	-3%	-7%	2.2µM*	8%	6%[10.4 µM]	-6%	-17%	-6%	-13%
